Results from PubChem BioAssay (NCI).
About 79,000 compounds went through this panel and 15% of them were active in at least one assay; those are over-represented in the sample as a whole. Activity calls are given as the source filed them. Cut-off read from the data, not from the text of the source: active = growth inhibition above about 70%; inactive = the rest.

Experiments:
[1] = NCI Yeast Anticancer Drug Screen. Data for the rad52 strain (AID 147);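 note: 0% = growth of vehicle-treated control cultures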; settings: S. cerevisiae rad52 mutant growth inhibition, stronger effect = higher value
Method in brief: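 Read-out: growth inhibition versus vehicle-treated controls. Cells were a DNA repair-deficient yeast strain treated with compounds.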

[2] = NCI Yeast Anticancer Drug Screen. Data for the wt1 strain (AID 149);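 note: 0% = growth of vehicle-treated wt1 cultures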; settings: S. cerevisiae wt1 strain (SPY 50644) growth inhibition, stronger effect = higher value
Method in brief: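 Readout: yeast growth inhibition, normalised to vehicle controls, in the wt1 strain exposed to test compounds.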

[3] = NCI Yeast Anticancer Drug Screen. Data for the rad50EPP+ strain (AID 151);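 note: 0% = growth of vehicle-treated control cultures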; settings: S. cerevisiae rad50 mutant strain, stronger effect = higher value
Method in brief: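 Growth inhibition read against vehicle controls in rad50EPP+ yeast, a strain altered in DNA damage repair, after compound exposure.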

[4] = NCI Yeast Anticancer Drug Screen. Data for the mgt1 strain (AID 153); settings: S. cerevisiae mgt1 mutant growth inhibition, stronger effect = higher value
Method in brief: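 mgt1 yeast grown with test compound; read-out is growth inhibition versus vehicle-treated cultures.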

[5] = NCI Yeast Anticancer Drug Screen. Data for the rad50 strain (AID 155);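 note: 0% = growth of vehicle-only cultures of the same strain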; settings: S. cerevisiae rad50 strain growth inhibition, stronger effect = higher value
Method in brief: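 Compounds were tested on a yeast strain with an engineered DNA damage repair alteration; the reported value is growth inhibition normalised to vehicle treatment.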

[6] = NCI Yeast Anticancer Drug Screen. Data for the mec2-1 strain (AID 157); settings: S. cerevisiae mec2-1 strain, stronger effect = higher value
Method in brief: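 Yeast mec2-1 mutant treated with compound. Readout: growth inhibition vs vehicle controls.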

[7] = NCI Yeast Anticancer Drug Screen. Data for the rad14 strain (AID 159);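 note: 0% = growth of vehicle-treated control cultures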; settings: S. cerevisiae rad14 strain growth inhibition, stronger effect = higher value
Method in brief: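 Compound-treated yeast with a defined DNA-repair lesion; growth inhibition normalised to vehicle-treated cultures.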

[8] = NCI Yeast Anticancer Drug Screen. Data for the CLN2oe strain (AID 163);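 note: 0% = growth of vehicle-only control cultures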; settings: S. cerevisiae CLN2oe strain, stronger effect = higher value
Method in brief: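 Read-out: yeast growth inhibition, expressed relative to vehicle-only controls. The strain bears an engineered cell-cycle alteration.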

[9] = NCI Yeast Anticancer Drug Screen. Data for the cln2 rad14 strain (AID 165);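 note: 0% = growth equal to vehicle treated cultures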; settings: S. cerevisiae cln2 rad14 strain, stronger effect = higher value
Method in brief: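 cln2 rad14 yeast strain; compound exposure; growth inhibition read vs vehicle controls.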

[10] = NCI Yeast Anticancer Drug Screen. Data for the bub3 strain (AID 167); settings: S. cerevisiae bub3 mutant strain, stronger effect = higher value
Method in brief: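 Growth of a checkpoint-deficient yeast mutant is measured after compound exposure. Values represent inhibition relative to vehicle.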

[11] = NCI Yeast Anticancer Drug Screen. Data for the wt2 strain (AID 169);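 note: 0% = growth of vehicle-treated yeast cultures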; settings: S. cerevisiae wt2 strain growth inhibition, stronger effect = higher value
Method in brief: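 Read-out: growth inhibition versus vehicle-treated control cultures after compound exposure of the yeast strain.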

[12] = NCI Yeast Anticancer Drug Screen. Data for the mlh1 strain (AID 171);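 note: 0% = growth of vehicle-treated control cultures of the same strain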; settings: S. cerevisiae mlh1 strain growth inhibition, stronger effect = higher value
Method in brief: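 Read-out: growth inhibition versus vehicle controls. Strain: engineered yeast with a defined DNA repair or cell cycle defect, compound-treated.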

[13] = NCI Yeast Anticancer Drug Screen. Data for the sgs1 strain (AID 173);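 note: 0% = growth of vehicle-only control cultures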; settings: S. cerevisiae sgs1 mutant, stronger effect = higher value
Method in brief: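 Read-out: yeast growth inhibition relative to vehicle controls, following compound exposure of a strain with a defined DNA repair/cell cycle alteration.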

[14] = NCI Yeast Anticancer Drug Screen. Data for the mlh1 rad18 strain (AID 175); settings: S. cerevisiae mlh1 rad18 strain growth inhibition, stronger effect = higher value
Method in brief: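 Yeast w/ defined DNA-repair lesions; compound exposure; growth vs vehicle controls → % inhibition.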

[15] = NCI Yeast Anticancer Drug Screen. Data for the rad18 strain (AID 177); settings: S. cerevisiae rad18 mutant growth inhibition, stronger effect = higher value
Method in brief: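 Readout: growth inhibition vs vehicle controls. Cells: genetically altered yeast strain, DNA repair defect.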

[16] = at 5.0 µM (retest, dose inferred, filed as 0.5)
[17] = at 50.0 µM (retest, dose inferred, filed as 5.0)

Measured: growth inhibition

COC1=CCC23C(=O)C=CC(=O)C2(C1)C(=O)c1ccccc1C3=O (stereo not given)
inactive: [1]; at 1.2 µM -40% | [1]; at 3.7 µM -35% | [1]; at 11.0 µM 12% | [1]; at 33.0 µM 54% | [2]; at 1.2 µM -34% | [2]; at 3.7 µM -24% | [2]; at 11.0 µM -16% | [2]; at 33.0 µM -1% | [3]; at 1.2 µM 19% | [3]; at 3.7 µM 17% | [3]; at 11.0 µM 25% | [3]; at 33.0 µM 30% | [3]; at 100.0 µM 62% | [4]; at 1.2 µM -24% | [4]; at 3.7 µM -14% | [4]; at 11.0 µM 6% | [4]; at 33.0 µM 40% | [5]; at 1.2 µM -27% | [5]; at 3.7 µM -47% | [5]; [16] 19% | [5]; at 11.0 µM 12% | [5]; at 33.0 µM 52% | [5]; at 50.0 µM 65.8% | [6]; at 1.2 µM 8% | [6]; at 3.7 µM -4% | [6]; [16] 20% | [6]; at 11.0 µM -11% | [6]; at 33.0 µM 34% | [6]; at 50.0 µM 55.5% | [7]; at 1.2 µM -24% | [7]; at 3.7 µM 2% | [7]; at 11.0 µM 1% | [7]; at 33.0 µM 50% | [8]; at 1.2 µM 17% | [8]; at 3.7 µM 8% | [8]; at 11.0 µM 18% | [8]; at 33.0 µM 38% | [9]; [16] 0% | [9]; [17] -49% | [9]; at 50.0 µM 36.5% | [10]; at 1.2 µM -30% | [10]; at 3.7 µM -38% | [10]; [16] 2% | [10]; at 11.0 µM -29% | [10]; at 33.0 µM 15% | [11]; at 1.2 µM -11% | [11]; at 3.7 µM -5% | [11]; at 11.0 µM 23% | [11]; at 33.0 µM 40% | [12]; at 1.2 µM -11% | [12]; at 3.7 µM -25% | [12]; at 11.0 µM -2% | [12]; at 33.0 µM 54% | [13]; at 1.2 µM 10% | [13]; at 3.7 µM -6% | [13]; at 11.0 µM 24% | [13]; at 33.0 µM 61% | [14]; [16] 26% | [14]; at 50.0 µM 68.2% | [15]; at 1.2 µM -21% | [15]; at 3.7 µM -20% | [15]; at 11.0 µM 32% | [15]; at 33.0 µM 44%
active: [1]; at 100.0 µM 89% | [2]; at 100.0 µM 93% | [4]; at 100.0 µM 93% | [5]; [17] 72% | [5]; at 100.0 µM 87% | [6]; [17] 88% | [6]; at 100.0 µM 91% | [7]; at 100.0 µM 92% | [8]; at 100.0 µM 92% | [10]; [17] 78% | [10]; at 50.0 µM 74.4% | [10]; at 100.0 µM 91% | [11]; at 100.0 µM 93% | [12]; at 100.0 µM 95% | [13]; at 100.0 µM 93% | [14]; [17] 84% | [15]; at 100.0 µM 83%

COc1cc(NCCCCNCC(C)(C)C)c2ncccc2c1
active: [10]; at 50.0 µM 70.9%
inactive: [1]; at 1.2 µM -3% | [1]; at 3.7 µM 1% | [1]; at 11.0 µM 8% | [1]; at 33.0 µM 14% | [1]; at 100.0 µM 26% | [2]; at 1.2 µM -2% | [2]; at 3.7 µM 1% | [2]; at 11.0 µM 4% | [2]; at 33.0 µM 0% | [2]; at 100.0 µM 1% | [3]; at 1.2 µM -8% | [3]; at 3.7 µM -12% | [3]; at 11.0 µM -16% | [3]; at 33.0 µM -19% | [3]; at 100.0 µM -17% | [4]; at 1.2 µM 0% | [4]; at 3.7 µM 3% | [4]; at 11.0 µM 6% | [4]; at 33.0 µM 14% | [4]; at 100.0 µM 2% | [5]; at 1.2 µM -5% | [5]; at 3.7 µM 1% | [5]; [16] 11% | [5]; at 11.0 µM 6% | [5]; at 33.0 µM 10% | [5]; [17] 25% | [5]; at 50.0 µM 59.9% | [5]; at 100.0 µM 35% | [6]; at 1.2 µM -3% | [6]; at 3.7 µM -4% | [6]; [16] -3% | [6]; at 11.0 µM 0% | [6]; at 33.0 µM 2% | [6]; [17] 16% | [6]; at 50.0 µM 18% | [6]; at 100.0 µM 13% | [7]; at 1.2 µM -1% | [7]; at 3.7 µM 8% | [7]; at 11.0 µM 29% | [7]; at 33.0 µM 32% | [7]; at 100.0 µM 28% | [8]; at 1.2 µM 0% | [8]; at 3.7 µM 2% | [8]; at 11.0 µM 12% | [8]; at 33.0 µM 25% | [8]; at 100.0 µM 39% | [9]; [16] 5% | [9]; [17] 33% | [9]; at 50.0 µM 51.6% | [10]; at 1.2 µM -2% | [10]; at 3.7 µM -2% | [10]; [16] 3% | [10]; at 11.0 µM 0% | [10]; at 33.0 µM 19% | [10]; [17] 20% | [10]; at 100.0 µM 37% | [11]; at 1.2 µM -1% | [11]; at 3.7 µM -1% | [11]; at 11.0 µM 3% | [11]; at 33.0 µM 5% | [11]; at 100.0 µM 5% | [13]; at 1.2 µM -3% | [13]; at 3.7 µM -2% | [13]; at 11.0 µM 6% | [13]; at 33.0 µM 15% | [13]; at 100.0 µM 20% | [14]; [16] -1% | [14]; [17] 31% | [14]; at 50.0 µM 37.1% | [15]; at 1.2 µM -5% | [15]; at 3.7 µM 0% | [15]; at 11.0 µM 7% | [15]; at 33.0 µM 8% | [15]; at 100.0 µM 16%

CCCCCCCCCCCCCCN
active: [1]; at 100.0 µM 98% | [2]; at 100.0 µM 98% | [3]; at 100.0 µM 97% | [4]; at 100.0 µM 99% | [5]; [16] 100% | [5]; [17] 97% | [5]; at 50.0 µM 90.3% | [5]; at 100.0 µM 98%
inactive: [1]; at 1.2 µM 8% | [1]; at 3.7 µM 1% | [1]; at 11.0 µM -3% | [1]; at 33.0 µM 23% | [2]; at 1.2 µM 4% | [2]; at 3.7 µM -5% | [2]; at 11.0 µM -1% | [2]; at 33.0 µM 6% | [3]; at 1.2 µM -9% | [3]; at 3.7 µM 18% | [3]; at 11.0 µM 32% | [3]; at 33.0 µM 64% | [4]; at 1.2 µM -2% | [4]; at 3.7 µM 1% | [4]; at 11.0 µM -5% | [4]; at 33.0 µM 52% | [5]; at 1.2 µM 11% | [5]; at 3.7 µM 17% | [5]; at 11.0 µM 11% | [5]; at 33.0 µM 52% | [6]; at 1.2 µM -10% | [6]; at 3.7 µM -5%
